Only some compounds are listed: those with a hit (about 2.3% of all), similar ones and a draw of the others.
ZTA DNA inh: ZTA (EBV) inhibition in EBNA-1 counter-screen; ZTA-DNA binding, fluorescence polarization; P03206; inhibition, % at 11 µM; actives 0.15% (n = 320,000); in the data active means inhibition above about 33%
Target sequence (P03206 whole entry, looked up): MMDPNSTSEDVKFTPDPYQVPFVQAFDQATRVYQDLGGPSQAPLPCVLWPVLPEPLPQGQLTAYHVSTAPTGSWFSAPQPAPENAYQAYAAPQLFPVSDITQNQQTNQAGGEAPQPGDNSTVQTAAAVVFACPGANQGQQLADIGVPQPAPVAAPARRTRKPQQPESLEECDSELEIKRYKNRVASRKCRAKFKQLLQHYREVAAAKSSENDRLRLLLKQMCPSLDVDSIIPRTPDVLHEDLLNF
bovine MsrA act: bovine methionine sulfoxide reductase A activation; purified bovine MsrA, absorbance read-out; activation, % at 10.6 µM; actives 0.3% (n = 360,000); in the data active means activation above about 7.5%
MsrA inh: inhibits bovine methionine sulfoxide reductase A. purified bovine MsrA, absorbance read-out. inhibition, % at 15.5 µM. actives 0.75% (n = 360,000). AID 651718; in the data active means inhibition above about 4.5%
PP1 counter: counter-screen for PP5 inhibitors: inhibitors of human PP1-alpha | P62136 | purified PP1alpha, OMFP fluorescence | inhibition, % at 6.7 µM | actives 0.9% (n = 320,000) | AID 2235;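 active means inhibition above the mean inhibition of all tested compounds plus 3 SD, computed separately for each screening campaign, cut at about 15% in these data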
PP5 inh: PP5 (human) phosphatase inhibition | actives 0.18% (n = 320,000) | P53041 | AID 1987 | inhibition, % at 6.7 µM | purified PP5c, OMFP substrate fluorescence;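 active means inhibition above the campaign's mean inhibition across all tested compounds plus 3 SD, cut at about 9.5% in these data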
EBNA-1 inhibitor: blocks EBNA-1 binding to DNA | inhibition, % at 14.8 µM | EBNA-1 DNA binding, fluorescence polarization | actives 0.34% (n = 300,000); in the data active means inhibition above about 28%
PP1 confirm: confirmation of human PP1 phosphatase inhibitors. shares compounds with PP1 counter. purified PP1alpha, OMFP substrate fluorescence. inhibition, % at 6.7 µM. actives 52% (n = 1,900). AID 2358;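 active means mean PP1 inhibition above a set limit taken from the earlier primary screen, cut at about 15% in these data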
PP5 inh counter: PP5 phosphatase inhibition, counter-screen for PP1 inhibitors; shares compounds with PP1 counter; purified PP5c, OMFP fluorescence; inhibition, % at 6.7 µM; actives 4% (n = 1,900);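 active means mean PP5 inhibition over triplicate wells above about 9.5% taken from the earlier PP1 screen, limit read from the data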
Numbers stand for hits; - = inactive; . = no result given.

SMILES	ZTA DNA inh	bovine MsrA act	MsrA inh	PP1 counter	PP5 inh	EBNA-1 inhibitor	PP1 confirm	PP5 inh counter
COc1ccc(-c2c(NC(=O)c3ccco3)n(-c3ccc(C)cc3)nc(C)c2=O)cc1	-	-	-	-	-	-	.	.
CCOc1cc(/C=C2/NC(=O)N(CC(=O)Nc3cccc(C)c3)C2=O)ccc1O	-	-	-	-	-	-	.	.
COc1ccc(NC(=O)Nc2cc(NC(=O)Nc3ccc(OC)cc3)c(C)nc2C)cc1	-	-	-	18	-	-	21	-
O=C1c2ccccc2C(=O)C1c1ccc(Br)cc1	-	-	-	-	-	-	.	.
COc1cccc(/C=N/Nc2nccnc2Cl)c1O	.	-	-	.	.	.	.	.
COc1ccc2nc(NC(=O)c3cccc(-c4cc5ccccc5oc4=O)c3)sc2c1	-	-	-	23	-	44	26	-
Cc1cc(C)c(OCC(=O)NCC2CCCO2)c(C)c1 (stereo unspecified)	-	-	-	41.6	-	-	-	-
COc1ccc(-c2nnc(-c3cccnc3)o2)cc1OC	-	-	-	-	-	-	.	.
CC1Nc2ncnc(N3CCc4ccccc4C3)c2N(Cc2ccc(Cl)cc2)C1=O (stereo unspecified)	-	-	.	-	-	-	.	.
CCc1ccc([C@@H]2CC=C(C(=O)O)[C@H](c3ccc(Cl)cc3)N2S(=O)(=O)c2ccc(C)cc2)cc1	-	-	-	19	-	-	-	-
CCN(CC)CCCN=Cc1c(-c2ccccc2)[nH]n(-c2nc3ccccc3s2)c1=O	-	-	-	30	-	-	-	-
COCCCNC(=O)CCCn1c(=O)c2ccccc2n(CC(=O)Nc2c(C)cc(C)cc2C)c1=O	-	-	-	-	-	-	.	.
CCN1/C(=C/C=C/C=C/C=C/c2sc3ccccc3[n+]2CC)Sc2ccccc21	60	-	-	20	-	42	39	-
O=C(Cc1c(F)cccc1Cl)NCC(=O)OCc1ccccc1	-	-	-	-	-	-	.	.
CCOC(=O)C1(Cc2cccc(Cl)c2)CCCN(C(=O)CN2C(=O)CSC2=O)C1 (stereo unspecified)	-	-	-	18.9	-	-	-	-
Cc1cccc(OCCn2c(NC(=O)c3ccco3)nc3ccccc32)c1	-	-	-	20	-	-	-	-
CN(C)c1ccc(-c2sc(Nc3ccccc3)n[n+]2-c2ccc(F)cc2)cc1	-	-	-	-	-	-	.	.
Cn1c(N)c(S(=O)(=O)NCc2ccccc2)c(=O)n(C)c1=O	-	-	-	-	-	-	.	.
CC1CCCN(S(=O)(=O)c2ccc(C(=O)Nc3nnc(C4=COCCO4)o3)cc2)C1 (stereo unspecified)	-	-	-	19	-	-	-	-
Cc1ccc(S(=O)(=O)N2CCCCC2)cc1NC(=O)c1ccc(Cl)nc1	-	-	-	-	-	.	.	.
N#Cc1c(-c2ccc(Cl)cc2)nc2n(c1=O)CCCS2	-	-	-	-	-	-	.	.
CC1CC2C3CCC4=CC(=O)C=CC4(C)[C@@]3(Cl)C(O)CC2(C)C1(O)C(=O)CO (stereo partly specified)	-	-	-	-	-	-	.	.
Cc1ccccc1Nc1nc(NCc2ccco2)c2ccccc2n1	-	-	-	25	-	-	-	-
CCCCCOc1ccc(NC(=O)C(=O)NCCCn2ccnc2)cc1	-	-	-	44	-	-	-	-
Cc1ccc(-c2cc(C(=O)NCCCn3ccnc3)c3cc(Br)ccc3n2)o1	-	-	.	31.6	-	-	-	-
SMILES	ZTA DNA inh	bovine MsrA act	MsrA inh	PP1 counter	PP5 inh	EBNA-1 inhibitor	PP1 confirm	PP5 inh counter
CC1Nc2ncnc(N3CCc4ccccc4C3)c2N(Cc2ccc(Br)cc2)C1=O (stereo unspecified)	-	-	-	23	-	-	19	-
CCOC(=O)c1cnc(-n2[nH]c(C)c(Cc3ccccc3)c2=O)[nH]c1=O	-	-	-	28	-	-	-	-
Cn1cnc(S(=O)(=O)NC2CCN(Cc3c(F)cccc3Cl)CC2)c1	-	-	-	-	-	-	.	.
CCOC(=O)c1c(NC(=O)Cn2cnc3sc(C)c(-c4ccccc4)c3c2=O)sc(C)c1C	-	-	-	-	-	-	.	.
Cc1ccc2[nH]c(=O)c(CN(Cc3cccnc3)Cc3nnnn3CC3CCCO3)cc2c1 (stereo unspecified)	-	-	-	-	-	-	.	.
COc1cc(/C=C2\SC(=Nc3ccccc3)N(CCc3c[nH]c4ccccc34)C2=O)ccc1OC(C)C(=O)O (stereo unspecified)	-	-	-	18	-	-	-	-

Compound activity from PubChem.
